The record followed here is PubChem BioAssay.

A short description of experiment [1]: hESC survival regulators, cell-based (AID 493140; call rule not given here;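 note: cells exposed to compounds for four days before counting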). The settings on record: human embryonic stem cell survival screen; stronger effect = higher value.
Experiment [2] is described as follows: liver-stage malaria parasite growth inhibition, primary screen, cell-based, HepG2, luciferase luminescence, HepG2 viability (AID 624349; in the data active = parasite load remaining mostly below about 12%, no sharp cut-off; inactive = mostly above about 10%;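 note: 100% = mean of DMSO negative control wells on the same plate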). The settings on record: P. berghei liver stage in HepG2, luciferase luminescence, concentration not given here; parasite load remaining: stronger effect = lower value; viability: measured here: HepG2 viability without parasites.
Experiment [3] in a line: stimulators of nuclear beta-catenin in C2C12, primary screen, imaging, WNT3A-conditioned medium, mouse C2C12, NPC library (AID 1117326; in the data active = nuclear beta-catenin stimulation mostly above about 4.2%, no sharp cut-off; inactive = mostly below about 10%). The settings on record: stronger effect = higher value.
The nature of experiment [4]: stimulators of insulin release from INS-1E, primary screen, cell-based, 5 mM glucose, NPC library (AID 1117329;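 active = compound raises insulin release from rat beta cells at 5 mM glucose, no numeric limit stated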). The settings on record: rat INS-1E insulin secretion, at 10 µM, stronger effect = higher value.
A short description of experiment [5]: growth inhibition of GSK3B-pretreated HCT116 cells – cell-based, CellTiter-Glo, 0.2 to 20 µM (AID 1117336;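 active = compounds lowering colon cancer cell viability after pretreatment blocking the GSK3B kinase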). The conditions noted are these: HCT116 viability after GSK3B inhibitor, at 20 µM, stronger effect = higher value. In general terms: ATP-based viability assays read luminescence as a measure of living cells.
The nature of experiment [6]: inhibition of endothelial tube formation, primary screen, imaging, VEGF stimulated, CD31 staining, tube area, NPC library (AID 1117340). The settings on record: VEGF-stimulated ADSC/ECFC co-culture, at 10 µM, stronger effect = higher value.
The nature of experiment [7]: glucagon-like peptide 1 release enhancers, primary assay, NCI-H716 cell line, NPC library (AID 1117341;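 active = compound raises GLP1 secretion from the human gut endocrine cells, with no numeric limit stated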). The settings on record: NCI-H716 cells, at 10 µM, stronger effect = higher value.
Experiment [8] is described as follows: HCT116 colon cancer cell growth inhibition, primary screen, CellTiter-Glo luminescence, NPC library (AID 1117342;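 active = compounds that lower survival of HCT116 colon cancer cells in the luminescence readout, no numeric limit stated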). The settings on record: at 20 µM (top of the series).
The nature of experiment [9]: CellTiter-Glo luminescent readout of SW480 viability loss, NPC library primary (AID 1117343;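 active = compounds that lower viability of the colon cancer cells in the luminescence readout, with no numeric limit stated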). The conditions noted are these: CellTiter-Glo luminescence; at 20 µM (top of the series) unless noted.
Experiment [10] in a line: decreased DLD-1 cellular survival, CellTiter-Glo luminescent readout, NPC compound collection, primary HTS (AID 1117346;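 active = compounds that lower survival of DLD-1 colon cancer cells in the luminescence readout, no cutoff given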). The settings on record: DLD-1 viability, CellTiter-Glo luminescence; at 20 µM (top of the series).
A short description of experiment [11]: differential killing of epithelial or mesenchymal cells, primary screen, imaging, PC-3E GFP, TEM4-18 mCherry, co-culture (AID 1345086;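 active = compounds killing one labelled cell type while sparing the other, by normalised counts and ratio limits, not self-fluorescent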;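 for all read-outs here: cells exposed to compound for 72 h before imaging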;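 for red/green cell ratio (normalised): normalised mesenchymal count divided by normalised epithelial count so high means epithelial killing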). The conditions noted are these: imaging cell counts, at 1 µM; for red/green cell ratio (normalised): actives lie on both sides, counts scaled to control wells, 1 = unselective.
Experiment [12] is described as follows: sensitizers of A549 cells to miR-34 induction, primary screen, imaging, A549 dox-inducible miR-34, nuclei and caspase counts (AID 1347080;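 active = compounds whose cell count with miR-34 switched on is under 0.7 times the count with it off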). The settings on record: A549 miR-34 inducible, Hoechst nuclei count, 48 h.
Experiment [13] can be described thus: survival rescue of mitochondrial mutant cells in low glucose, primary screen, MELAS cybrids, Rieske KO mouse fibroblasts, CellTiter-Glo (AID 1508586;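 active = mean z-score across replicates of 1.96 or higher in either the MELAS or the Rieske mutant cell line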;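 note: z relative to plate mean and SD of compound and empty wells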).
The target of experiment [14] is NAD(+) hydrolase SARM1 (Homo sapiens) (UniProt Q6SZW1). In words: SARM1 TIR NADase inhibitors, cell lysate, NAD-Glo luminescence (AID 1508614;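 active = compound whose remaining NAD level is above about 45 nM, limit read from the data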;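 note: higher remaining NAD means stronger inhibition of SARM1 NADase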). The conditions noted are these: SAM-TIR HEK293T lysate NADase, at 1 µM, stronger effect = higher value.
Sequence of NAD(+) hydrolase SARM1 (Homo sapiens) (Q6SZW1 whole entry, looked up): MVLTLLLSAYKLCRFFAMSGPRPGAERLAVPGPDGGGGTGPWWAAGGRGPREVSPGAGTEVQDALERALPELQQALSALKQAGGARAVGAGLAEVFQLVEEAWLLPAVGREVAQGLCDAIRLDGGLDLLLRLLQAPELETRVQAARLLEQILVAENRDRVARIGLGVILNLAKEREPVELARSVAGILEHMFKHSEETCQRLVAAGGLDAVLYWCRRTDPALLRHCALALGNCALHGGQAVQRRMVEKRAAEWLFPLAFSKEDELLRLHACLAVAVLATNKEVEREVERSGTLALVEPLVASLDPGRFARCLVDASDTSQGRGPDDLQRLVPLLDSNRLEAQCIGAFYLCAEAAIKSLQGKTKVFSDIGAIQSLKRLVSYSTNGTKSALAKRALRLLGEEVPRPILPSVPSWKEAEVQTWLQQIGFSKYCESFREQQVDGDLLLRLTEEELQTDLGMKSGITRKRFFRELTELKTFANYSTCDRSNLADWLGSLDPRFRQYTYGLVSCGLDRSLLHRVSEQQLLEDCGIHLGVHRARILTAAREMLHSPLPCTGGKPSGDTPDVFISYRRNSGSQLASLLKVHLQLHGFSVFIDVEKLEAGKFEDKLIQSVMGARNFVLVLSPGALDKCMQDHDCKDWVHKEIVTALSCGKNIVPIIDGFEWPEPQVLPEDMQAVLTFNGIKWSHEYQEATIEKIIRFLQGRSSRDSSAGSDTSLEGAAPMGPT
[15] abbreviates: measured here: epithelial PC-3E GFP cell survival.
The mark [16] stands for this setting: measured here: mesenchymal TEM4-18 mCherry cell survival.
Setting [17] is: stronger effect = lower value, cell number ratio, induced over uninduced.
Where [18] appears, read: measured here: relative caspase fold change +Dox/-Dox.
The mark [19] stands for this setting: measured here: total cells with miR-34 induction, stronger effect = lower value.
[20] abbreviates: measured here: total cells without miR-34 induction.
Where [21] appears, read: MELAS cybrid survival, CellTiter-Glo 48 h, stronger effect = higher value.
The mark [22] stands for this setting: Rieske KO mouse fibroblast survival, CellTiter-Glo 72 h.

“And” between values parts separate entries of the source, which are not always exact repeats. Identical values can stand only once. The source made the active and inactive calls.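 Rule for the calls, unless noted: active = compound that reduces growth-factor-driven endothelial tube area in a mixed cell culture, no cutoff stated; inactive = the rest.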

As for `O=C(NCC(O)CO)c1c(I)c(C(=O)NCC(O)CO)c(I)c(N(CCO)C(=O)CO)c1I` (configuration not stated), the survival in [1] is 5.33 (inactive). In addition, in experiment [2], the parasite load remaining was 117% (inactive). Moreover, in [2], the viability (usually a read-out of living cells in per cent, often relative to untreated cells) amounted to 103%. Also, the nuclear beta-catenin stimulation in experiment [3] (at 10 µM) is 0.6% (inactive); in experiment [3] (stimulation, at 2 µM), 1.1%. The insulin secretion stimulation in experiment [4] is 2.2% (inactive). Also, the viability decrease in experiment [5] is -0.3% (inactive). Moreover, the tube area decrease in experiment [6] is -24.3% (inactive). The GLP1 secretion stimulation in experiment [7] was -2.6% (inactive). Besides, the inhibition of viability in [8] is 50.9% (active). Further, the viability decrease (inhibition) in experiment [9] is 15.5% (inactive); in experiment [10], 27.9% (inactive). Further, the red/green cell ratio (normalised) in [11] is 0.86 (inactive). For the same molecule, the normalised cell number was found to be 1.25 in experiment [11] (setting [15]) and 1.07 in experiment [11] (setting [16]). The fold change in experiment [12] (setting [17]) is 0.865 (inactive); in experiment [12] (setting [18]), 1.27. The results for the cell count in experiment [12] (setting [19]) and in experiment [12] (setting [20]) were 8520 and 9850, respectively. Further, the z-score was -0.49 (inactive) in experiment [13] (setting [21]) and -1.02 in experiment [13] (setting [22]). In experiment [14], the remaining NAD is 10 nM (inactive).
Consider `O=S(=O)(O)c1cc(I)c(O)c2ncccc12`, for which the nuclear beta-catenin stimulation in experiment [3] (at 10 µM) was -0.8% (inactive); in [3] (stimulation, at 2 µM), -0.5%. The insulin secretion stimulation in experiment [4] is -0.3% (inactive). The viability decrease in [5] was 62.2% (active). For the same molecule, the tube area decrease in experiment [6] is -5.5% (inactive). Also, in [7], the GLP1 secretion stimulation is -2.6% (inactive). Moreover, in experiment [8], the inhibition of viability is 41% (inactive). Also, the results for the viability decrease (inhibition) in experiment [9] and in [10] were 77.9% (active) and 53.4% (active), respectively. The red/green cell ratio (normalised) in experiment [11] was 1 (inactive). Also, the normalised cell number in [11] (setting [15]) came to 1.1; in [11] (setting [16]) it was 1.11. Moreover, the fold change in experiment [12] (setting [17]) is 1.07 (inactive); in experiment [12] (setting [18]), 0.778. The results for the cell count in [12] (setting [19]) and in [12] (setting [20]) were 5970 and 5570, respectively. The remaining NAD in experiment [14] is 10 nM (inactive).
As for `S=C=Nc1ccc(N=C=S)cc1`, the nuclear beta-catenin stimulation in experiment [3] (at 10 µM) is 16.4% (inactive); in [3] (stimulation, at 2 µM), -0.1%. In [4], the insulin secretion stimulation is 3.2% (inactive). In addition, in experiment [5], the viability decrease was 77.2% (active). The tube area decrease in [6] is 100% (active). Also, the GLP1 secretion stimulation in [7] is -3.9% (inactive). For the same molecule, the inhibition of viability in [8] is 57% (active). Also, the viability decrease (inhibition) in experiment [9] was 73.5% (active); in [10], 81.3% (active). The red/green cell ratio (normalised) in [11] was 0.76 (inactive). Moreover, the normalised cell number was found to be 1.12 in [11] (setting [15]) and 0.86 in [11] (setting [16]). In addition, the results for the fold change in experiment [12] (setting [17]) and in experiment [12] (setting [18]) were 0.826 (inactive) and 1.4, respectively. The cell count in [12] (setting [19]) came out at 7160; in experiment [12] (setting [20]) it was 8680. Besides, the remaining NAD in experiment [14] is 10 nM (inactive).
For `Cc1cccc(C)c1NC(=O)CN1CCN(CCCC(c2ccc(F)cc2)c2ccc(F)cc2)CC1`, in experiment [1], the survival is 2.42 (inactive). Further, the parasite load remaining in experiment [2] was 135% (inactive) and 49% (inactive). The viability in [2] was 101% and 79.5%. Moreover, the nuclear beta-catenin stimulation was 4.7% (inactive) in experiment [3] (at 10 µM) and 1.2% in experiment [3] (stimulation, at 2 µM). In experiment [4], the insulin secretion stimulation was -1.1% (inactive). Also, the viability decrease in [5] was 99.6% (active). Besides, the tube area decrease in experiment [6] is 82.9% (active). For the same molecule, in experiment [7], the GLP1 secretion stimulation was -2.6% (inactive). The inhibition of viability in experiment [8] is 99.7% (active). Moreover, the viability decrease (inhibition) was 97.6% (active) in experiment [9] and 102% (active) in [10]. For the same molecule, the red/green cell ratio (normalised) in experiment [11] was 1.02 (inactive). Also, the normalised cell number is 1.1 in experiment [11] (setting [15]) and 1.13 in experiment [11] (setting [16]). Besides, the fold change is 0.884 (inactive) in [12] (setting [17]) and 1.28 in [12] (setting [18]). In addition, the cell count in experiment [12] (setting [19]) came out at 8280; in experiment [12] (setting [20]), 9370. Moreover, the z-score is 0.335 (inactive) in experiment [13] (setting [21]) and 0.284 in experiment [13] (setting [22]).
